Sampled rows, rich in hits. Any-hit rate of the full collection: about 2.6%.
H9c2 protect: protects H9c2 cardiomyocytes from peroxide injury; H2O2 injury protection, ATPLite, 2 h; protection from H2O2 cell death, % at 20 µM; 0.63% of 360,000 active; AID 588492;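 active = compounds giving at least 50% protection of heart cells from peroxide-induced death in the single-dose screen, raw or plate-pattern-corrected value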
Gli-Sufu block: antagonists of Gli-Sufu signaling | Sufu-KO-LIGHT fibroblasts, Gli luciferase reporter luminescence | inhibition, % at 5 µM | 0.74% of 340,000 active;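 active = inhibition above about 55%, limit read from the data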
Jurkat NFkB inh: lowers PMA/ionomycin-induced NF-kB signal in Jurkat cells. PMA/ionomycin-induced NF-kB luciferase reporter, luminescence. inhibition, % at 4 µM. 0.53% of 330,000 active; in the data active = inhibition above about 50%
697 NFkB inh: inhibitors of the PMA/ionomycin-induced NF-kB reporter in 697 B cells | 697 B-cell NF-kB luciferase reporter, 16 h | inhibition, % at 4 µM | AID 435022 | 0.33% of 330,000 active; in the data active = inhibition above about 35%
COUP-TFII inh: blocks human COUP-TFII nuclear receptor. P24468. HEK293T NGFI-A luciferase reporter, luminescence. inhibition, % at 8.6 µM. 0.7% of 370,000 active. AID 686940;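 active = inhibition above a per-plate cutoff, mean inhibition of test wells between control levels plus 3 SD, cut at about 38% in these data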;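 note: cells cotransfected with COUP-TFII expression vector driving the NGFI-A reporter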
Target sequence (P24468 whole entry, looked up): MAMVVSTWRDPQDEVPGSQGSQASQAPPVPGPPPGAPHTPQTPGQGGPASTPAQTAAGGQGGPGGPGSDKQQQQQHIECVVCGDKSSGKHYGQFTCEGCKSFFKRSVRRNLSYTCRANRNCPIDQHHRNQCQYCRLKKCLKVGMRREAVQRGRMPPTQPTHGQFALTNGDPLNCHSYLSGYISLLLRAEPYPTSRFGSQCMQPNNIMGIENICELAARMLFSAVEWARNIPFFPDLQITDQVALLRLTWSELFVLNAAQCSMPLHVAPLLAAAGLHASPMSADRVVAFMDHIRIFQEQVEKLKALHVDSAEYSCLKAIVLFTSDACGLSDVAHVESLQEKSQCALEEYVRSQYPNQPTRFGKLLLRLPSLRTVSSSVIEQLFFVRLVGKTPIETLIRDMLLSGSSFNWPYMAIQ
H9c2 TAG inh: reduces triacylglycerol accumulation in H9c2 cells; Nile Red lipid (TAG) fluorescence; cells loaded with 200 µM oleic acid; inhibition, % at 12.5 µM; 0.66% of 230,000 active;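 active = pattern-corrected inhibition of lipid staining of at least 50% with the nuclear-stain viability signal not falling by more than 50%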
Jurkat NFkB conf: inhibitors of the PMA/ionomycin-induced NF-kB reporter in Jurkat cells, retest; shares compounds with Jurkat NFkB inh; Jurkat NF-kB luciferase, 16 h; inhibition, % at 4 µM; 27% of 2,700 active;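 active = inhibition reaching about 45% at 4 µM in either replicate, limit read from the data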
697 NFkB conf: inhibitors of the PMA/ionomycin-induced NF-kB reporter in 697 B cells, retest; 697 B-cell NF-kB luciferase, 16 h; 35% of 2,000 active; shares compounds with 697 NFkB inh; inhibition, % at 4 µM; in the data active = inhibition mostly above about 28%, no sharp cut-off; inactive = mostly below about 22%
Gli antag conf: confirmation of Gli-SUFU pathway antagonists; 40% of 2,500 active; Sufu-KO-LIGHT cells, Gli luciferase reporter, luminescence; inhibition, % at 5 µM; shares compounds with Gli-Sufu block;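 active = mean inhibition at 5 µM reaching about 45%, limit read from the data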
Gli cytotox: cytotoxicity counter-screen for Gli-SUFU antagonists; shares compounds with Gli-Sufu block; cytotoxicity, % at 5 µM; Sufu-KO-LIGHT cells cytotoxicity, ATP luminescence; AID 651994; 32% of 2,500 active;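 active = mean cytotoxicity at 5 µM above about 25%, limit read from the data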;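 note: cells exposed to compound overnight for roughly 16 to 18 hours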
Wnt3a counter: inhibits Wnt3a reporter, counter-screen for Gli-SUFU antagonists. shares compounds with Gli-Sufu block. Wnt-LIGHT cells, Wnt3a-driven luciferase reporter, luminescence. inhibition, % at 6.25 µM. 20% of 2,500 active;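 active = mean inhibition above about 25%, limit read from the data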
Gal4-VP16 ctr: VP16 inhibition counter-screen for COUP-TFII; shares compounds with COUP-TFII inh; HEK293 Gal4-VP16 luciferase reporter, luminescence; inhibition, % at 8.5 µM; 25% of 2,500 active; AID 687007; in the data active = inhibition above about 13%
NR2F2 inh conf: confirmation of human COUP-TFII (NR2F2) inhibitors; HEK293 NGFI-A luciferase reporter, luminescence; AID 687008; 45% of 2,500 active; shares compounds with COUP-TFII inh; inhibition, % at 8.5 µM;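 active = mean inhibition over three repeats above a set limit taken from the earlier primary screen, cut at about 38% in these data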
Of the large screens only hits and unclear results are named; the others gave an inactive call (follow-up assays come after a bar, where shown).

CC(C)(C)c1ccc(C(=O)O/N=C(\N)c2ccccn2)cc1	Gli-Sufu block 86, Jurkat NFkB inh 59, COUP-TFII inh 95 (no result: H9c2 TAG inh) | Jurkat NFkB conf 86 | Gli antag conf 91 | Gli cytotox inactive | Wnt3a counter 102 | Gal4-VP16 ctr 74 | NR2F2 inh conf 101
CC(C)(C)c1cc(NC(=O)C2(C)CCN2C(=O)C2(c3ccccc3)CC2)no1 (stereo not drawn)	none (no result: Gli-Sufu block, Jurkat NFkB inh, 697 NFkB inh)
CC(C)c1ccc(/C=N/Nc2ccc(C(=O)O)cc2)cc1	Jurkat NFkB inh 55, COUP-TFII inh 52 | Jurkat NFkB conf inactive | Gal4-VP16 ctr inactive | NR2F2 inh conf 37
Cc1ccc2nc(-c3ccc4c(c3)OCCO4)cn2c1	Gli-Sufu block 65, Jurkat NFkB inh 83, COUP-TFII inh 77 | Jurkat NFkB conf 51 | Gal4-VP16 ctr 54 | NR2F2 inh conf 71
CCCCCCCCn1ccc(=N)cc1	Jurkat NFkB inh 80, 697 NFkB inh 78, COUP-TFII inh 42 | Jurkat NFkB conf 73 | 697 NFkB conf 64 | Gal4-VP16 ctr inactive | NR2F2 inh conf inactive
COc1ccc(OC)c(CCNC(=O)Cn2nc(C)c3c(C)n(-c4ccc(C)cc4)nc3c2=O)c1	Jurkat NFkB inh 56, COUP-TFII inh 67 (no result: H9c2 TAG inh) | Jurkat NFkB conf 66 | Gal4-VP16 ctr inactive | NR2F2 inh conf 73
Cc1ccc2c(c1)sc(-c1ccc(N(C)C)cc1)[n+]2C	Gli-Sufu block 56, Jurkat NFkB inh 93, COUP-TFII inh 58 (no result: H9c2 TAG inh) | Jurkat NFkB conf 73 | Gal4-VP16 ctr inactive | NR2F2 inh conf 53
CCC(C)NC(=O)c1cc2cc3ccc(OC)cc3nc2s1 (stereo not drawn)	none | Jurkat NFkB conf inactive | 697 NFkB conf inactive
COc1ccc(S(=O)(=O)/N=C2\C=C(Nc3ccc(O)cc3)C(=O)c3ccccc32)cc1	Gli-Sufu block 95, Jurkat NFkB inh 74, COUP-TFII inh 71 (no result: H9c2 TAG inh) | Jurkat NFkB conf 83 | Gal4-VP16 ctr 83 | NR2F2 inh conf 92
O=C(Oc1ccc2ccccc2c1Cl)N1CCCC1	none | Jurkat NFkB conf inactive | 697 NFkB conf inactive
CN1Cc2nnn(CC3CCCCC3)c2-c2ccccc2S1(=O)=O	none (no result: H9c2 protect, Gli-Sufu block, Jurkat NFkB inh, 697 NFkB inh, H9c2 TAG inh)
Cc1nc(-c2ccc(NC(=O)c3ccco3)cc2)cs1	Jurkat NFkB inh 52, COUP-TFII inh 41 (no result: H9c2 TAG inh) | Jurkat NFkB conf inactive | Gal4-VP16 ctr inactive | NR2F2 inh conf inactive
CCCCCn1c(=O)[nH]c2cc(C(=O)N3CCN(Cc4ccc5c(c4)OCO5)CC3)ccc2c1=O	Gli-Sufu block 57, Jurkat NFkB inh 64, 697 NFkB inh 105, COUP-TFII inh 58 | Jurkat NFkB conf 77 | 697 NFkB conf 85 | Gal4-VP16 ctr inactive | NR2F2 inh conf 64
COc1ccc(-[n+]2c(C)cc(/C=C3\Sc4ccccc4N3C)cc2C)cc1	Jurkat NFkB inh 86, 697 NFkB inh 100, COUP-TFII inh 82 (no result: Gli-Sufu block) | Jurkat NFkB conf inactive | 697 NFkB conf inactive | Gal4-VP16 ctr inactive | NR2F2 inh conf 67
c1ccc2c(c1)CCN(c1ncnc3c1[nH]c1ccccc13)C2	Gli-Sufu block 79, Jurkat NFkB inh 50, 697 NFkB inh 43, COUP-TFII inh 71 | Jurkat NFkB conf 59 | 697 NFkB conf inactive | Gal4-VP16 ctr inactive | NR2F2 inh conf 76
CN1/C(=C\C(=O)C[n+]2ccc3ccccc3c2)C(C)(C)c2ccccc21	Jurkat NFkB inh 83, 697 NFkB inh 49, COUP-TFII inh 79 (no result: H9c2 TAG inh) | Jurkat NFkB conf 79 | 697 NFkB conf inactive | Gal4-VP16 ctr 17 | NR2F2 inh conf 52
C(=C\c1nc2ccccc2[nH]1)/c1ccccc1	none | 697 NFkB conf inactive
O=C(OCCN1CCN(C2CN(Cc3cn(Cc4ccccc4F)nn3)S(=O)(=O)C2)CC1)c1cc2ccccc2o1 (stereo not drawn)	none (no result: H9c2 protect, Gli-Sufu block, Jurkat NFkB inh, 697 NFkB inh, H9c2 TAG inh)
CCCCCCCCCCn1ccc(=N)cc1	Gli-Sufu block 88, Jurkat NFkB inh 75, COUP-TFII inh 82 | Jurkat NFkB conf 75 | Gal4-VP16 ctr 13 | NR2F2 inh conf 79
CCc1cc(C(=O)NC2CCCc3c2cnn3-c2cccc(C)c2C)n(C)n1 (stereo not drawn)	Gli-Sufu block 83, Jurkat NFkB inh 79, COUP-TFII inh 64 (no result: H9c2 protect, H9c2 TAG inh) | Jurkat NFkB conf 76 | Gal4-VP16 ctr inactive | NR2F2 inh conf 66
COc1ccc(Oc2nc(-c3ccncc3)nc3ccccc23)cc1	none
Cc1ccc(C(=O)Sc2cccccc2=O)cc1	Gli-Sufu block 75, Jurkat NFkB inh 90, COUP-TFII inh 49 (no result: H9c2 TAG inh) | Jurkat NFkB conf inactive | Gal4-VP16 ctr 89 | NR2F2 inh conf 92
COc1ccc2nc(NC(=O)CSc3nnnn3C3CCCCC3)sc2c1	none (no result: H9c2 TAG inh)
CCc1ccc(N(C(=O)c2snc(C(N)=O)c2N)C(C(=O)NC2CCCC2)c2ccco2)cc1 (stereo not drawn)	none (no result: H9c2 TAG inh)
CCCC(=O)Nc1ccc(-c2nc3cc(C)ccc3o2)cc1	none | Jurkat NFkB conf inactive | 697 NFkB conf inactive
O=C(NC1CCCc2c1cnn2-c1ccccc1F)c1ccccn1 (stereo not drawn)	none (no result: H9c2 TAG inh) | 697 NFkB conf inactive
CN1c2ccccc2C(C)(C)C12CC(c1cccc(S(=O)(=O)N3CCCC3)c1)=NO2 (stereo not drawn)	none (no result: H9c2 TAG inh) | 697 NFkB conf inactive
CN(C)CCCNS(=O)(=O)c1ccc(N2CCN(Cc3ccc4c(c3)OCO4)CC2)c([N+](=O)[O-])c1	Jurkat NFkB inh 62, COUP-TFII inh 40 (no result: H9c2 TAG inh) | Jurkat NFkB conf inactive | Gli antag conf inactive | Gli cytotox inactive | Wnt3a counter inactive | Gal4-VP16 ctr inactive | NR2F2 inh conf inactive
Cc1ccc(NC(=O)COc2ccc(N(C)C(=O)C(C)(C)C)cc2)cc1S(=O)(=O)N1CCCCC1	Gli-Sufu block 68, Jurkat NFkB inh 54, 697 NFkB inh 51, COUP-TFII inh 74 | Jurkat NFkB conf 78 | 697 NFkB conf 77 | Gal4-VP16 ctr inactive | NR2F2 inh conf 54

Bioassay records as filed in PubChem.
